This is an account of results in PubChem BioAssay (NCI).

Values joined by “and” are separate entries in the source; they are usually repeats but may differ in a detail not shown here. Equal entries are not always repeated. This is part of a sample that, as a whole, favours compounds with a hit. Of some 83,000 tested, about 20% had one in any assay.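 Single-concentration screen, 48 h exposure, 96-well plates. Endpoint: percent growth. Below 10 = active.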 Active and inactive are the calls of the source.

The test system of the test is TK-10 renal. As to the kind of experiment: NCI-60 one-dose screen, 48 h (100 = growth as untreated, 0 = no growth, -100 = all killed). Particulars: 10 µM unless noted.
In the case of `CC(C)(C)O/N=C/c1cc(NC(=S)c2ccsc2)ccc1Cl`, the growth is -90.2% [100 µM] (active) and -20.8% [100 µM] (active).
Under `N#Cc1c(=N)cc2c3ccccc3oc3c(C#N)c(N)[nH]c1c32` stands 47.1% [100 µM] (inactive) and 2.25% [100 µM] (active); under `CC(O)c1cc2c(s1)C(=O)c1ccsc1C2=O` (stereo not given), -46.9% [100 µM] (active) and -98.9% [100 µM] (active).
Under `Cc1ccc(/C=N/Nc2cc(C)c3ccccc3n2)s1` stands -63.7% [100 µM] (active) and -75.8% [100 µM] (active); under `CCOC(=O)C1(C#N)C(=O)c2cc[n+](CC[n+]3ccc4c(c3)C(=O)C(C#N)(C(=O)OCC)C4=O)cc2C1=O` (stereo not given), 141% [100 µM] (inactive) and 101% [100 µM] (inactive).
Take `CC1(C)CC2(C)OC(=N)C1(C#N)C2(C#N)C#N` (stereo not given): the growth is -89.5% [100 µM] (active) and -77.9% [100 µM] (active).
To `Nc1cc2c3c(cccc3c1)C(=O)N(c1ccc(OCCN3CCCCC3)cc1)C2=O` belongs -13.5% [100 µM] (active) and -100% [100 µM] (active); to `O=c1[nH]c(=O)n(C2CC(O)C(CO)O2)cc1Br` (stereo not given), 67.2% [100 µM] (inactive) and 21% [100 µM] (inactive).
Regarding `COc1c2c(c(OC)c3c1c(=O)c1ccccc1n3C)OCO2`, the growth was 54.2% [100 µM] (inactive).
To `Nc1cc2c3c(cccc3c1)C(=O)N(c1ccc(OCCN3CCCC3)cc1)C2=O` belongs 33.8% [100 µM] (inactive) and -100% [100 µM] (active).
